# Screening data (PubChem BioAssay)
# Shown are actives, neighbours in structure and some others; about 6% of the full set was active somewhere.
# DRD3 agonist – D3 dopamine receptor (human) agonism; AID 652048; D3R DiscoveRx beta-arrestin cells, luminescence, 90 min; P35462; 410,000 tested, 0.58% active; max activation, %; in the data active = max activation above about 30%
# Target sequence (P35462 whole entry, looked up): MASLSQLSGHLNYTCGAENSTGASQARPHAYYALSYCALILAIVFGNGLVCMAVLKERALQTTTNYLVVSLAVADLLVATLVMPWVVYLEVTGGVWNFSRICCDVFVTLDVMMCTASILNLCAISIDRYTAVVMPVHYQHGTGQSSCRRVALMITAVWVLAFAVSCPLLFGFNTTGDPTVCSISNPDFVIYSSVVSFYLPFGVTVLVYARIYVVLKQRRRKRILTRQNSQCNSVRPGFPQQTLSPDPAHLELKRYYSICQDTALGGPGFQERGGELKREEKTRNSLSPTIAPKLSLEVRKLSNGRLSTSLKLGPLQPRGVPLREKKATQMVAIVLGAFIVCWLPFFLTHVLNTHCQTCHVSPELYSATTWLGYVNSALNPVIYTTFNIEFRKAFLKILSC
#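 Cells at 1500/well, incubated overnight, then treated with pinned compounds (dopamine as control) for 90 min at 37 degrees C. DiscoveRx reagent added for 30 - 60 minutes at room temperature; luminescence read.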
# D1 antag – human D1 dopamine receptor antagonism | P21728 | AID 504652 | activity change, negative = inhibition, % at 10 µM | HEK293 TREx D1 cells, calcium flux, dopamine EC80; hits give low values | 360,000 tested, 3.2% active; in the data active = activity change below about -30%
#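 Allosteric or orthosteric antagonism assessed as attenuation of the calcium response to EC80 dopamine, added 180 s after compound, in induced HEK293 Trex D1 cells loaded with no-wash calcium dye.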
# D1 agonist – activates the human D1 dopamine receptor; P21728; HEK293 T-REx D1 cells, calcium flux, agonist mode; activation, % at 2 µM; 360,000 tested, 1% active; in the data active = activation above about 30%
#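 Tetracycline-induced HEK293 TREx D1 cells, force-coupled to calcium signalling, were dye-loaded with a no-wash calcium kit. Compound was pin-added after a 10 s baseline. Fluorescence was read kinetically at 1 cycle/s for 180 s, with calcium rises flagged as agonism.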
# DRD3 antagonist – D3 dopamine receptor (human) antagonism; 360,000 tested, 2.5% active; D3R cells, DiscoveRx beta-arrestin luminescence, antagonist mode; hits give low values; max response, negative = inhibition, %; P35462; in the data active = max response below about -50%; inconclusive = no clear call, values can overlap the other calls
#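 Cells plated overnight at 1500 cells/well, then exposed to library compounds with dopamine controls for 90 minutes at 37 degrees C. DiscoveRx reagent added for 30–60 minutes at room temperature; luminescence read, quantitative HTS format.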
# D1 PAM – potentiators of human D1 dopamine receptor; P21728; HEK293 TREx D1 cells, calcium flux, dopamine EC20 potentiation; potentiation, % at 10 µM; 360,000 tested, 0.036% active; AID 504651; in the data active = potentiation above about 30%
# Numbers stand for hits; – = inactive; ? = inconclusive; · = no result shown; ! = not active in a repeat.
SMILES,DRD3 agonist,D1 antag,D1 agonist,DRD3 antagonist,D1 PAM
CCn1nc(C(=O)Nc2ccc3nc(C)sc3c2)c2ccccc2c1=O,–,–,–,-86,–
OC(C#CCN1CCCC1)c1ccccc1 (centres undefined),–,–,–,–,–
NC(=O)N[C@@H](CCC(=O)O)C(=O)O,–,·,·,·,·
Cc1ccc(C(c2nnnn2C2CCCCC2)N2CCc3ccccc32)cc1 (centres undefined),–,-34,–,–,–
COC(=O)C1CCCCN1C(=O)c1cc(COc2cccc3cccnc23)on1 (centres undefined),–,–,–,–,–
Cc1ccc(OCC(=O)OC2CCCN(C)C2)cc1 (centres undefined),–,–,–,–,–
O=C(Nc1ccccc1)Nc1ccc(Nc2ccccc2)cc1,–,·,·,–,·
CC(C)c1cnc2c(c1SCc1ccc([N+](=O)[O-])cc1)c(=O)n(C)c(=O)n2C,–,–,–,·,–
C1=CCC(CN2CCNCC2)CC1 (centres undefined),–,–,–,–,–
CCN1C(=O)c2cccc3c(S(=O)(=O)N4CCCC4C(=O)O)ccc1c23 (centres undefined),–,–,–,–,–
O=c1oc2ccccc2c(N2CCN(c3ccccc3F)CC2)c1CN1CCCC1,–,–,–,·,–
CCn1cc(CN2CCCC(CO)(Cc3ccc(F)cc3)C2)c2ccccc21 (centres undefined),–,–,30.6,–,–
O=c1c(O)c(-c2ccccc2)oc2ccccc12,–,·,·,–,·
COc1ccccc1NS(=O)(=O)c1cccc(C(=O)NNC(=O)c2ccc(=O)[nH]c2)c1,–,-32,–,–,·
CCCC(=O)n1nc(-c2cccnc2)nc1NCc1ccc(OC)cc1,57!,–,–,–,–
O=C(CN1C(=O)CCc2cc(S(=O)(=O)N3CCOCC3)ccc21)NCc1ccccc1Cl,–,–,–,·,–
O=C(O)/C=C/c1cccnc1,–,-80.0,–,–,–
COc1ccc(-c2nc(CSCC(=O)N3CCN(c4ccc(OC)cc4)CC3)c(C)o2)cc1,–,-37,–,·,–
O=C(CCn1c(=O)[nH]c2ccsc2c1=O)N1CCN(c2cccc(Cl)c2)CC1,–,-50,–,–,–
CC(=O)c1c(C)[nH]c(C(=O)Nc2ccc(Cl)c(S(=O)(=O)N(C)C)c2)c1C,–,-49.9,–,–,–
O=S(=O)(N(Cc1ccccc1)[C@@H](CO)Cc1ccccc1)N(Cc1ccccc1)[C@@H](CO)Cc1ccccc1,84,·,·,–,·
Cc1nnsc1S(=O)c1ccc(Cl)c(Cl)c1 (centres undefined),–,–,–,?,–
COc1cccc(-c2nn(C)c3sc(C(=O)NCCc4cccc(C)c4)cc23)c1,–,–,46,·,–
COc1cc(/C=C2\SC(=Nc3ccccc3)N(CCc3c[nH]c4ccccc34)C2=O)ccc1OC(C)C(=O)O (centres undefined),–,–,–,–,–
CCNc1nc(Oc2ccc(=O)n(C)n2)nc(N2CCOCC2)n1,–,–,–,–,–
SMILES,DRD3 agonist,D1 antag,D1 agonist,DRD3 antagonist,D1 PAM
CCCCOC(=O)c1ccc(NC(=O)/C(C#N)=C/c2ccc(-c3ccccc3)o2)cc1,–,–,127,·,–
CC(=O)Oc1ccc2c(c1)CC[C@@H]1[C@@H]2CC[C@]2(C)[C@@H](O)CC[C@@H]12,–,·,·,·,·
CC(=O)/C(C(=N)N1CCN(Cc2ccccc2)CC1)=C(\C)O,–,–,–,-54,–
O=C(Cc1csc(Nc2nc(=S)[nH]c3ccccc23)n1)NCCCN1CCN(c2ccccc2F)CC1,–,-86,–,-69,–
CN1CCN(C(c2ccccc2)c2ccc(Cl)cc2)CC1 (centres undefined),–,–,–,-92,–
O=C(/C=C/c1cccc([N+](=O)[O-])c1)Nc1ccc(NC(=O)c2cccs2)cc1,–,-78.0,–,?,–
COc1cc(C(=O)Nc2ccc(C(=O)c3ccncc3)cc2)cc(OC)c1OC,–,·,·,–,·
O=C1NC[C@H](Cc2ccccc2)N(CC2CCN(CCc3ccccc3)CC2)C1=O,–,·,·,–,·
CCCc1ccc(C(C)NC(=S)NC2CCCCC2)cc1 (centres undefined),–,–,36,–,–
C(=C\c1ccccc1)/CN1CCN(C(c2ccccc2)c2nnnn2C2CCCC2)CC1 (centres undefined),–,·,·,?,·
Cc1ccc(S(=O)(=O)Nc2ccc(NC(=O)CN3CCCCC3)cc2)cc1,–,–,–,-60,–
COc1ccc(-n2c(/C=C/c3cccc(C(F)(F)F)c3)nc3ccccc3c2=O)cc1Cl,–,–,–,·,–
CCCCCCCCCCSc1n[nH]c(NC(C)=O)n1,–,-41,–,–,–
CCOc1ccc(S(=O)(=O)NCc2cccs2)cc1,–,–,–,–,–
Cc1c(C(C)(C)C)s/c(=N/S(=O)(=O)c2ccccc2)n1C,–,-35,–,–,–
O=C(CN(c1cccc(C(F)(F)F)c1)S(=O)(=O)c1ccc(Cl)c([N+](=O)[O-])c1)NCc1ccccc1Cl,–,–,–,–,–
O=C(CCCOc1ccccc1)NN1C(=O)NC2(CCCCC2)C1=O,–,-43,–,–,–
CCN(CC)S(=O)(=O)c1nnc(NC(=O)COc2ccc(Cl)cc2)s1,–,–,–,·,–
COC(=O)c1ccc(COc2ccc3ccc(=O)oc3c2)o1,–,–,–,–,–
Cc1ccc(O)c(NC(=O)c2cc(-c3ccccc3O)no2)c1,–,-30.7,–,·,–
CC(C)COc1cccc(C(=O)Nc2ccc(-c3nc4ncccc4o3)cc2)c1,–,–,–,·,–
O=C(c1ccc(F)cc1)C1CCN(Cc2ccccc2)CC1,–,·,·,-86,·
CCN(CC)c1cc(C)c2cc(NC(=O)/C=C/c3ccccc3OC(C)C)ccc2n1,–,–,–,·,–
CCn1nc(C)c2c(-c3ccccc3)cc(=O)n(C(C)C(=O)NCCC(C)C)c21 (centres undefined),–,–,–,·,–
CN(C)C(=O)CSc1nc(-c2ccccc2)nc2c1CCCC2,–,–,–,–,–
Cc1cc(NC(=O)/C(C#N)=C/c2ccco2)n(-c2ccccc2)n1,–,–,–,–,–
Cn1c(=O)c2c(ncn2CCO)n(C)c1=O,–,–,–,–,–
CCN(CC)CCCNC(=O)Cn1cnc2ccc(S(=O)(=O)N3CCC(C)CC3)cc2c1=O,–,-38.8,–,–,–
CCOc1ccc(CN2C(=O)c3ccccc3Sc3ccc(C(=O)OC)cc32)cc1,–,–,–,·,–
CCc1ccc(NS(=O)(=O)c2ccc3c(c2)oc(=O)n3C)cc1,–,-34,–,–,–
